The values below come from PubChem BioAssay (NCI).

Molecules are shown by their SMILES. About 83,000 compounds went through this panel and 20% of them were active in at least one assay; those are over-represented in the sample as a whole.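 How to read the values: 0–100, growth inhibition (40 = 60% inhibited); 0, no net growth; -100 to 0, cell death (-40 = 40% of starting cells died; -100 = all dead).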 Activity calls are given as the source filed them. The calls were made as follows: active = growth percent below 10; inactive = the rest.

This assay concerns HL-60(TB) leukemia. The assay is described as follows: NCI-60 one-dose screen, 48 h (100 = growth as untreated, 0 = no growth, -100 = all killed). Conditions: 10 µM unless noted.
Regarding `CN1CCN(Cc2ccc(NC(=O)c3cncc(C#Cc4cnc(N)cc4C#N)c3)cc2C(F)(F)F)CC1`, the growth was 4.46% (active). Under `C=CN(C(=O)N1CCN(c2cc3c(cc2F)c(=O)c(C(=O)O)cn3C2CC2)CC1)c1nc(-c2ccc(OC)cc2)cs1` stands -22.9% (active); under `NC(=O)NC1(C(=O)O)CCCC1`, 97.1% (inactive).

For `COc1ccc2c(c1)C=C1CSCC3=Cc4cc(OC)ccc4OC13O2`, the growth is -5.12% (active). As for `Cc1c2c(c(C)c3c1oc1cc(O)ccc13)C(=O)N(CCN1CCCCC1)C2=O`, the growth was 99.3% (inactive). On to `Cc1ccc(-c2csc(NC(=O)CCCCl)n2)cc1`, for which the growth is 109% (inactive).

In the case of `N#Cc1c(-c2ccc(F)cc2)nc(N/N=C/c2c[nH]c3ccccc23)nc1N1CCOCC1`, the growth was 2.62% (active). Under `O=C(Nc1ccccc1Cl)OCCN1CCOCC1` stands 108% (inactive).

As to `N=C(N)N=Nc1ccc(NN=C(N)N)cc1`, the growth was 101% (inactive).

With `CNC(=O)c1ccccc1Sc1ccc2c(/C=C/c3ccccn3)n[nH]c2c1`, the growth was 12.6% (inactive).

With `O=C(O)CCCCCNC(=O)OCc1ccccc1`, the growth is 103% (inactive). For the compound `COc1ccccc1C1=C(Br)C(=O)c2nc(C)ccc2C1=O`, the growth is 44.4% (inactive). Then `CCOc1c(C#N)nnc2c(C#N)c(NC(=O)c3ccccc3)nn12`, with 104% (inactive); and `O=C1Nc2ccc(F)cc2/C1=C\c1nc(-c2ccccc2F)n2ccccc12`, with 120% (inactive); and `O=[N+]([O-])c1cc2ncccc2c2ncccc12`, with 88.1% (inactive). Turning to `C=C(C)[C@@H]1CC[C@]2(C(=O)N3CCN(C)CC3)CC[C@]3(C)[C@H](CC[C@@H]4[C@@]5(C)CCC(=O)C(C)(C)[C@@H]5CC[C@]43C)[C@@H]12`, the growth is 60.1% (inactive). As for `Fc1ccc(Nc2ccnc(N3CCN(c4ccnc5cc(Cl)ccc45)CC3)n2)cc1`, the growth was 15.9% (inactive). Regarding `CCCCCCOc1ccc(/C=N/Nc2cc(C)nc3ccc(Cl)cc23)cc1`, the growth is 8.19% (active).

Take `CN(c1ncccc1CNc1nc(Nc2ccc3c(c2)CC(=O)N3)ncc1C(F)(F)F)S(C)(=O)=O`: the growth is -40% (active). Regarding `O=C(Oc1ccccc1Cl)c1ccc(Cl)cc1Cl`, the growth was 106% (inactive). Take `COc1ccc(-c2nc3sccn3c2-c2ccnc(NCCCNS(=O)(=O)c3ccc(F)cc3)n2)cc1`: the growth was -3.74% (active).

Turning to `COc1cccc2cc(N(C)c3nc(C)nc4c3CCC4)ccc12`, the growth is -8.85% (active).

Regarding `N#Cc1c(-c2ccccc2)cc(-c2ccccc2)n(CC(=O)O)c1=O`, the growth was 23.6% (inactive). Then `CC(C)=CCC[C@](C)(O)[C@H]1CC[C@]2(C)[C@@H]1CC[C@@H]1[C@@]3(C)CC[C@H](OC(=O)CCC(=O)O)C(C)(C)[C@@H]3CC[C@]12C`, with 4.34% [100 µM] (active); and `S=c1nc2[nH]c3ccccc3c2n[nH]1`, with 148% (inactive). Consider `Cn1c(/C=C(\C#N)c2cccc(C(F)(F)F)c2)nc2c(N3CCOCC3)nc(Cl)nc21`, for which the growth is -25.2% (active). Under `CC(C)c1ccc2occ(C=C3C(=O)NC(=O)NC3=O)c(=O)c2c1` stands 74.8% (inactive). As for `O=C(O)c1cn(C2CC2)c2cc(N3CCN(Cc4nc5c(cnn5-c5ccc([N+](=O)[O-])cc5)c(=O)[nH]4)CC3)c(F)cc2c1=O`, the growth is 92.8% (inactive). Turning to `Cc1ccc2nc(/C(C#N)=C(/CCCO)NC(Cc3ccccc3)C(=O)OCc3ccccc3)[nH]c(=O)c2c1` (stereo not given), the growth is 122% (inactive). In the case of `Fc1ccc(C2CC(c3cccc(Nc4ccncc4)c3)=NN2c2cc(Cl)cc(Cl)c2)cc1` (stereo not given), the growth is -13.2% (active). Take `CCN1C(=O)N(CC)C2NC(SC)=NC21` (stereo not given): the growth is 103% (inactive). Take `COc1cc2c(cc1OCCCCCCN1CCN(CC(=O)Nc3ccc(Cl)cc3C(=O)c3ccccc3Cl)CC1)N=CC1CCCN1C2=O` (stereo not given): the growth was -85.8% (active). In the case of `C=C1C(=O)O[C@H]2[C@H]1CC/C(COC(=O)NCc1cn(C)c3ccccc13)=C\CC[C@@]1(C)O[C@@H]21`, the growth is -48.5% (active). As to `Cc1cc(-c2nc3ccccc3s2)ccc1NC(=O)COc1ccc(Cl)cc1`, the growth was 99.1% (inactive). Then `COc1ccc(C2N(c3cc(OC)c(OC)c(OC)c3)C(=O)C2(F)F)cc1F` (stereo not given), with 0.936% (active); and `CC1(C)OC2C(COC(c3ccccc3)(c3ccccc3)c3ccccc3)OC(c3c[nH]c4c(N)ncnc34)C2O1` (stereo not given), with -34.4% (active).

With `CSCCC(NC(=O)c1ccccc1)C(=O)N/N=C1\S/C(=C/c2ccc(Cl)cc2)C(=O)N1C` (stereo not given), the growth is 51.6% (inactive).

With `Clc1ccc(/C=N/Nc2nc3ccccc3s2)c(Cl)c1`, the growth was 98.5% (inactive). `O=S(=O)(NCCNc1nccc(-c2c(-c3ccc(F)c(O)c3)nc3sccn23)n1)c1ccc(O)cc1`: the growth was 41.8% (inactive). As to `Cc1cc(N2CCOCC2)nc(N(CCCNc2ccnc3cc(Cl)ccc23)Cc2ccc3c(c2)OCO3)n1`, the growth was -60.9% (active).
